PLK1 PBD block: PLK1 (human) polo-box domain binding inhibition | P53350 | hit rate 2.8% among 360,000 | AID 720504 | Potency, µM, inactives show max response, negative = inhibition, usual class: inhibitors | Plk1 PBD binding of FITC phosphopeptide, fluorescence polarization; note: potency is the fitted concentration of half-maximal effect; series mostly up to about 57 µM; % is set by controls: 0 for no effect and ±100 for the full control effect; nearly all actives have a fitted effect of over 65% in size
FEN1 inhibitor: human FEN1 inhibition. Recombinant FEN1 flap cleavage, fluorescence, 15 min. Potency, µM (highest dose often 114 µM), for the others: at the top dose activity change, negative = inhibition, actives largely listed as inhibitors. hit rate 0.35% among 390,000. AID 588795; note: potency is the fitted concentration of half-maximal effect; % is set by controls: 0 for no effect and ±100 for the full control effect; nearly all actives have a fitted effect of over 65% in size
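Compounds are tested as a concentration series against 10 nM FEN1; after a 15 min room-temperature preincubation, 50 nM substrate starts cleavage, with plate reads at 0 and 15 min. Normalized responses are fitted by a Hill equation.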
TCR activator: activates T cell receptor signaling. Potency, µM (highest dose often 9.22 µM), inactives show at the highest dose activation of IL-2 secretion, hits mostly activators. 330,000 tested, under 10 active. primary human leukocytes, anti-CD3, IL-2 HTRF, 48 h; note: % of control where 0% means no effect
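Human primary leukocytes + a-CD3 beads + cpd, 48 hr; IL-2 in supernatant by HTRF (ex 320nm / em 665nm). No co-stimulatory signal supplied.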
VDR inhibitor: blocks the human vitamin D receptor. P11473. VDR-SRC2-3 peptide fluorescence polarization, 2 h. Potency, µM, without a hit: max response, negative = inhibition, actives largely listed as inhibitors. hit rate 0.93% among 400,000. AID 504847; note: potency is the fitted concentration of half-maximal effect; % is set by controls: 0 for no effect and ±100 for the full control effect
Target sequence (P11473 whole entry, looked up): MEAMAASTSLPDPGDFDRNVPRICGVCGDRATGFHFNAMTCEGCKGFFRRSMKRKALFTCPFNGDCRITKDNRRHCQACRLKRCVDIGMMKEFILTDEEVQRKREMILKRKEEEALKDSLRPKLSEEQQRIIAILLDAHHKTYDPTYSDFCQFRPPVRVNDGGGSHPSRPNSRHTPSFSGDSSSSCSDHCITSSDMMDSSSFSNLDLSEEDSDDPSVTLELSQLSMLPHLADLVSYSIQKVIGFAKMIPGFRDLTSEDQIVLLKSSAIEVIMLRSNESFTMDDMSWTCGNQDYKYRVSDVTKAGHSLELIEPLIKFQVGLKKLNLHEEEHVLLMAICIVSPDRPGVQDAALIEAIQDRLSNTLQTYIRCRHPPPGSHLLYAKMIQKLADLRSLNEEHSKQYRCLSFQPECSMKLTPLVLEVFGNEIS
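Signal is fluorescence polarization, reporting how far test compounds block the interaction of VDR with the SRC2-3 coregulator peptide after a 2 h room-temperature incubation.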
PI5P4K alpha inh: inhibitors of human PI5P4K alpha. PI5P4Kalpha enzyme, ADP-Glo luminescence, 60 min; active compounds read low. AID 652105. max response, %. P48426. hit rate 1.2% among 330,000; active = max response of -50% or lower; inconclusive = between -30% and -50%; inactive = -30% or higher; note: value at the top dose of about 77 µM; % is set by controls: 0 for no effect and ±100 for the full control effect
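Controls without substrate or without enzyme flank wells where PI5P4Kalpha converts substrate using 5 microM ATP (final). Incubation lasts 60 minutes at room temperature; ADP formed is read by ADP-Glo luminescence.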
WRN inhibitor: blocks human WRN helicase. Q14191. WRN helicase unwinding, fluorescent forked duplex, kinetic. Potency, µM (series often up to 114 µM), for the others: top-dose activity change, negative = inhibition, hits mostly inhibitors. hit rate 0.46% among 360,000; note: potency is the fitted concentration of half-maximal effect; % is set by controls: 0 for no effect and ±100 for the full control effect; nearly all actives have a fitted effect of over 55% in size
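Kinetic fluorescence helicase assay: unwinding of a quenched forked DNA duplex (100 nM final) with 2 mM ATP final raises red fluorescence (525/598 nm). Compounds sat 15 min at room temperature with 20 nM WRN beforehand.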
The depositor's hits bear a star; [ ] = dose if it differs, or a comment. The list is not random: actives were taken first. Their share in the collection is about 3.7%. Unless noted, calls come from the whole dose curve; as a rule, active = well fitted curve in the direction sought with a large enough effect; inconclusive = small, poorly fitted or top-dose-only effect, or another doubt; inactive = no such curve, though single readings can be large; an effect the other way counts as inactive or inconclusive.

How did Cc1cccn2c(=O)c3cc(C(=O)Nc4ccc(Cl)c(Cl)c4)sc3nc12 do in these assays?
FEN1 inhibitor: -16%; VDR inhibitor: 1%

How did COc1cc(/C=N/NC(=O)c2ccc(=O)[nH]n2)ccc1O do in these assays?
PLK1 PBD block: -2%; FEN1 inhibitor: -8%; TCR activator: 4%[46.1 µM]; VDR inhibitor: 9%; PI5P4K alpha inh: -4; WRN inhibitor: -21%

How did O=C(Nc1ccc2nn(-c3ccccc3)nc2c1)c1ccc(-c2cccc(Cl)c2)o1 do in these assays?
FEN1 inhibitor: -6%; VDR inhibitor: -15%

What do the screens show for `CCc1ccc2oc(-c3ccc(C)c(NC(=O)COc4ccccc4Cl)c3)nc2c1`?
FEN1 inhibitor: 1%

What do the screens show for `CCCCC(Sc1ccc2nnc(-c3ccccn3)n2n1)C(=O)O` (configuration not stated)?
FEN1 inhibitor: -14%; VDR inhibitor: -16%

What do the screens show for `CCCS(=O)(=O)c1ncc(Cl)c(C(=O)Nc2ccc(S(=O)(=O)Nc3ncccn3)cc2)n1`?
PLK1 PBD block: inconclusive; FEN1 inhibitor: 4%; TCR activator: 1%; VDR inhibitor: 22µM*; PI5P4K alpha inh: -4; WRN inhibitor: -13%

Results for Cn1cc(S(=O)(=O)N2CCCCCC2)cc1C(=O)Nc1ccccc1F ?
FEN1 inhibitor: 7%; VDR inhibitor: 4%

How did CN(C(=S)NC(=O)Cc1ccccc1)c1ccccc1 do in these assays?
PLK1 PBD block: 30µM*; FEN1 inhibitor: 5%; TCR activator: 3%; VDR inhibitor: -28%; PI5P4K alpha inh: 1; WRN inhibitor: -6%

What do the screens show for `COc1ccccc1N1CCN(C(=O)C(=O)c2cn(CC(=O)N3CCOCC3)c3ccccc23)CC1`?
PLK1 PBD block: -15%; FEN1 inhibitor: 16%; TCR activator: 11%; VDR inhibitor: 21%; PI5P4K alpha inh: 0; WRN inhibitor: -4%

How did Clc1cccc(CNc2ncnc3nc[nH]c23)c1 do in these assays?
FEN1 inhibitor: 13%

How did CCCCCCCCCCCCN1[C@@H](CC(=O)O)c2cc(C(F)(F)F)ccc2S1(=O)=O do in these assays?
PLK1 PBD block: 34µM*; FEN1 inhibitor: -35%; TCR activator: 1%; VDR inhibitor: inconclusive; PI5P4K alpha inh: inconclusive; WRN inhibitor: -31%

How did Cc1ccc2nc(-c3cccc(-c4nc5ccc(C)cc5o4)n3)oc2c1 do in these assays?
FEN1 inhibitor: inconclusive; VDR inhibitor: 50µM*

How did CC(=O)c1ccc(NC(=O)c2cc3c(=O)oc4ccc(C)cc4c3s2)cc1 do in these assays?
FEN1 inhibitor: 12%; VDR inhibitor: 2%

How did C[N+]1(CC(=O)c2ccc(I)cc2)CCOCC1 do in these assays?
FEN1 inhibitor: 18%

What do the screens show for `CCCCCCCCCCCCCCCC[n+]1ccc(/C=C/c2c[nH]c3ccccc23)c2ccccc21`?
FEN1 inhibitor: 50µM*

What do the screens show for `Cc1cccc(C)c1NC(=O)CSc1nnc(-c2ccco2)c(-c2ccco2)n1`?
PLK1 PBD block: 19µM*; FEN1 inhibitor: 79µM*; TCR activator: 0%; VDR inhibitor: inconclusive; PI5P4K alpha inh: -69*; WRN inhibitor: 35µM*

Results for N#Cc1c(N2CCN(c3ccc(F)cc3)CC2)nc(N)c2c(N)nc3c(c12)CC(=O)N3C1CC1 ?
PLK1 PBD block: -29%; FEN1 inhibitor: -11%; TCR activator: -5%; VDR inhibitor: 14%; PI5P4K alpha inh: -50*; WRN inhibitor: -13%

Results for Cc1ccc(N(CCC#N)C(=O)CSc2ccc3c(c2)OCCO3)cc1 ?
PLK1 PBD block: inconclusive; FEN1 inhibitor: 4%; TCR activator: 5%; VDR inhibitor: -15%; PI5P4K alpha inh: 4; WRN inhibitor: -3%

How did COc1ccc(Nc2ncnc3c2cnn3-c2ccc(C)cc2C)cc1 do in these assays?
FEN1 inhibitor: 4%; VDR inhibitor: 4%

What do the screens show for `Cc1ccc(C)c(N(C(=O)c2snc(C(N)=O)c2N)C(C(=O)NCC2CCCO2)c2cccs2)c1` (configuration not stated)?
PLK1 PBD block: 30µM*; FEN1 inhibitor: -4%; TCR activator: 3%; VDR inhibitor: 79µM*; PI5P4K alpha inh: 8; WRN inhibitor: -5%

Results for Cc1cc(-c2nc3ncccc3o2)ccc1NC(=O)c1ccc([N+](=O)[O-])o1 ?
PLK1 PBD block: inconclusive; FEN1 inhibitor: inconclusive; TCR activator: -4%; VDR inhibitor: 6%; PI5P4K alpha inh: -58*; WRN inhibitor: -36%

What do the screens show for `Cc1ccc(N2CCN(C(=S)c3ccc(-c4cccc([N+](=O)[O-])c4)o3)CC2)cc1`?
PLK1 PBD block: 30µM*; FEN1 inhibitor: -13%; TCR activator: 7%; VDR inhibitor: inconclusive; PI5P4K alpha inh: -10; WRN inhibitor: 5%

Results for O=C(NCCc1ccccc1F)C1CCC(=O)N(CCCN2CCCC2=O)C1 (configuration not stated) ?
PLK1 PBD block: 2%; FEN1 inhibitor: 4%; TCR activator: -8%; VDR inhibitor: -4%; PI5P4K alpha inh: 1; WRN inhibitor: 0%

How did O=C(O)c1cccc(Cn2c(Cl)c(/C=N/NC(=O)c3ccc(O)cc3)sc2=O)c1 do in these assays?
PLK1 PBD block: -18%; FEN1 inhibitor: -8%; TCR activator: 0%; VDR inhibitor: 4%; PI5P4K alpha inh: -30; WRN inhibitor: inconclusive

Results for O=C(CSc1nnc(-c2ccccc2)c(-c2ccccc2)n1)NCc1ccco1 ?
PLK1 PBD block: 21µM*; FEN1 inhibitor: -9%; TCR activator: 9%[46.1 µM]; VDR inhibitor: -3%; PI5P4K alpha inh: -20; WRN inhibitor: -23%

Results for COCCNC(=S)NN(c1ccccc1)c1ccccc1 ?
PLK1 PBD block: 27µM*; FEN1 inhibitor: -5%; TCR activator: 0%; VDR inhibitor: -13%; PI5P4K alpha inh: -16; WRN inhibitor: 9%

What do the screens show for `CC(C)(C)C1=CC(=O)C(=O)C(C(C)(C)C)=C1`?
PLK1 PBD block: 3.8µM*; FEN1 inhibitor: 71µM*; TCR activator: 1%[46.1 µM]; VDR inhibitor: inconclusive; PI5P4K alpha inh: inconclusive; WRN inhibitor: -14%

Results for COc1ccccc1OCCOCCOc1ccc(C)cc1Br ?
PLK1 PBD block: -6%; FEN1 inhibitor: -21%; TCR activator: 2%[46.1 µM]; VDR inhibitor: -4%; PI5P4K alpha inh: 1; WRN inhibitor: -7%

Screening results: PubChem BioAssay, National Center for Advancing Translational Sciences (NCATS)
